Rows were chosen to be rich in hits. Some 3.5% of all compounds tested hit in one or more screens of this group.
GPR151 activ – activators of human GPR151; Q8TDV0; PathHunter beta-arrestin GPR151 cells, luminescence; activation, % at 11.2 µM; 1% of 650,000 active; in the data active = activation above about 4.9%;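 note: 0% = median of compound wells and 100% = cells with positive control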
TEAD-YAP inh – TEAD-YAP interaction inhibition; HEK-TIYL cells, TEAD-Gal4/YAP UAS-luciferase luminescence; inhibition, % at 9.12 µM; 1.4% of 640,000 active; AID 1259422; in the data active = inhibition above about 32%;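 note: 0% = median of test compound wells and 100% = reference inhibitor wells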
MITF primary – human MITF inhibition, primary screen; O75030; AlphaScreen MITF homodimerization, bead proximity signal; inhibition, % at 2.6 µM; 0.91% of 650,000 active; AID 1259374; in the data active = inhibition above about 50%;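 note: 0% = vehicle wells with protein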
FBW7 activator – activators of human E3 ligase FBW7 | Q969H0 | 0.13% of 650,000 active | AlphaScreen FBW7–phospho-cyclin E peptide binding, activator screen | normalized activity (activation), % at 26.1 µM; in the data active = normalized activity above about 1.9%;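 note: purified mutant Fbw7 with reduced substrate affinity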
Target sequence (Q969H0 whole entry, looked up): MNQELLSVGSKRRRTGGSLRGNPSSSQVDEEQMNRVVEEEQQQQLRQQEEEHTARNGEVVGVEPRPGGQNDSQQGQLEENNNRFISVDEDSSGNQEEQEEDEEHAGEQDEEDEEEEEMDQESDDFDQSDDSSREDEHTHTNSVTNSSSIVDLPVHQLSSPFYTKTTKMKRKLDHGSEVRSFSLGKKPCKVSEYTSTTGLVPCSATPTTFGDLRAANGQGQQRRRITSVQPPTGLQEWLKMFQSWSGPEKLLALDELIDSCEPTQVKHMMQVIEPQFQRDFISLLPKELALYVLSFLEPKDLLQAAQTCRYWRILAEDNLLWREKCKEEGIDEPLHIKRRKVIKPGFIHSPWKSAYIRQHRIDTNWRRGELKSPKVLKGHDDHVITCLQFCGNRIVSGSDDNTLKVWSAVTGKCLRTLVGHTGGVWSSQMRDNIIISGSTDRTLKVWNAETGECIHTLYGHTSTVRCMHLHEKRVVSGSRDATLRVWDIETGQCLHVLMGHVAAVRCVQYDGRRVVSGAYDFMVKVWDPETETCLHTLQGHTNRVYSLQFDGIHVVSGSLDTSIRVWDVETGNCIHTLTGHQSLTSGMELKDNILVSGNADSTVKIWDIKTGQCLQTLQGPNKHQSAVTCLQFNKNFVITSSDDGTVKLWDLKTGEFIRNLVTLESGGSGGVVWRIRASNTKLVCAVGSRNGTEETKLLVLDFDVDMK
GPR151 conf act – human GPR151 activation, confirmation screen. shares compounds with GPR151 activ. GPR151 PathHunter beta-arrestin cells, luminescence, 90 min; % of EA-reagent control over plate median. activation, % at 11.2 µM. 6,700 tested, under 10 active. AID 1508609;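 active = mean percent activation across replicates above the confirmation screen cutoff of 4.91%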
GPR119 counter – GPR119 activation, counter-screen for GPR151 activators | shares compounds with GPR151 activ | GPR119 PathHunter beta-arrestin cells, luminescence, 90 min; 0 = compound-well median, 100 = enzyme-acceptor control | activation, % at 11.2 µM | 0.3% of 6,700 active | AID 1508611;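 active = mean percent activation in the counterscreen above 29.09%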;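 note: counterscreen on off-target GPR119 to flag nonselective hits from the GPR151 activator screen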
* hit, by the source's call; ! = a repeat was not active.

CCCN(CCC)S(=O)(=O)c1ccc(C(=O)Nc2nc3c(OC)cccc3s2)cc1 was read as GPR151 activ 6.6*, TEAD-YAP inh 3.7, MITF primary -30.7, FBW7 activator 0.3, GPR151 conf act 0.2 and GPR119 counter 11.9.
Screening CS(=O)(=O)NC1CC(=O)N(c2cccc(F)c2)C1 (configuration not stated) returned GPR151 activ 2.8, TEAD-YAP inh 3.9, MITF primary 10.0 and FBW7 activator 0.0.
For COc1cc(/C=N\Nc2cc(=O)n(C)c(=O)n2C)ccc1O the results were GPR151 activ 5.7*, TEAD-YAP inh 23.7, MITF primary 20.8, FBW7 activator -0.1, GPR151 conf act -1.4 and GPR119 counter -11.2.
COC(=O)c1ccc(Cl)cc1NC(=O)N(C(C)C)C1CCN(C(C)=O)CC1 was read as GPR151 activ 7.0*, TEAD-YAP inh -8.7, MITF primary 1.1, FBW7 activator -0.2, GPR151 conf act 1.8 and GPR119 counter -0.8.
`CCCCC(=O)Nc1c(C(=O)Nc2ccc(OC)cc2OC)oc2ccccc12` gave GPR151 activ -1.0, TEAD-YAP inh -5.8, MITF primary 3.3 and FBW7 activator 0.0.
For CCN1/C(=C/c2ccc3cc(OC)ccc3[n+]2CC)Sc2ccc(C3CCCCC3)cc21 the results were GPR151 activ 9.3*, TEAD-YAP inh 88.4*, MITF primary 23.5, FBW7 activator -0.6, GPR151 conf act -0.5 and GPR119 counter -3.0.
`OCCNc1nc(N2CCN(Cc3ccc4c(c3)OCO4)CC2)nc2c1ncn2-c1ccccc1` gave GPR151 activ 0.4, TEAD-YAP inh 10.9, MITF primary 4.3 and FBW7 activator -0.1.
COc1cc(OC)c(/C=C2\C(=O)NC(=O)N(c3ccc(F)cc3)C2=O)c(OC)c1 was read as GPR151 activ 0.0, TEAD-YAP inh 4.8, MITF primary -19.0 and FBW7 activator 0.1.
COc1ccccc1NS(=O)(=O)c1cc(C(=O)O)ccc1OC was read as GPR151 activ -0.7, TEAD-YAP inh -3.4, MITF primary 18.6 and FBW7 activator 0.5.
Screening COc1cc2sc(=NC(=O)c3ccc4ncsc4c3)n(C)c2cc1OC returned GPR151 activ -0.2, TEAD-YAP inh -11.9, MITF primary 8.8 and FBW7 activator 0.2.
Screening COc1cc2[nH]c(=S)n(NC(=O)c3ccccc3)c(=O)c2cc1OC returned GPR151 activ -1.8, TEAD-YAP inh 11.5, MITF primary 3.1 and FBW7 activator 0.0.
`COc1ccc(S(=O)(=O)N(CC(=O)N2CCCCCC2)Cc2ccccc2)cc1C` gave GPR151 activ 0.0, TEAD-YAP inh 7.6, MITF primary 8.3 and FBW7 activator -0.5.
CCC(C)N1C(=O)/C(=C\c2ccco2)SC1=S (configuration not stated) was read as GPR151 activ 8.1*, TEAD-YAP inh 1.9, MITF primary -2.2, FBW7 activator -0.1, GPR151 conf act 0.4 and GPR119 counter 1.5.
`Cc1cc(C(=O)N2CCC(CO)(CCOc3ccccc3)CC2)c2ccccc2n1` gave GPR151 activ 1.7, TEAD-YAP inh 11.5, MITF primary 2.8 and FBW7 activator -0.1.
`Cc1cnc(-c2ccc(C(N)=O)cc2)nc1NCCN1CCOCC1` gave GPR151 activ 5.5*, TEAD-YAP inh 5.6, MITF primary -1.1, FBW7 activator 0.1, GPR151 conf act -0.6 and GPR119 counter 3.8.
COc1ccc(OC)c(NS(=O)(=O)c2ccc(C(C)(C)C)cc2)c1 was read as GPR151 activ 0.6, TEAD-YAP inh 7.1, MITF primary 14.6 and FBW7 activator 0.1.
`Cc1nn(-c2ccccc2)c2sc(C(=O)Nc3ccc(Cl)cc3)cc12` gave GPR151 activ 0.0, TEAD-YAP inh -1.8, MITF primary 0.3 and FBW7 activator -0.1.
For COc1ccc(-n2nc(C(=O)NCC(=O)N3CCN(Cc4ccccc4)CC3)c3ccccc3c2=O)cc1Cl the results were GPR151 activ 1.4, TEAD-YAP inh 11.0, MITF primary -3.8 and FBW7 activator -0.1.
`CCC(=O)N=c1sc2cc(F)cc(F)c2n1C` gave GPR151 activ 8.1*, TEAD-YAP inh 2.0, MITF primary 12.3, FBW7 activator 0.0, GPR151 conf act -0.2 and GPR119 counter -3.2.
`COC(=O)C1=CN(C2CC2)C=C(C(=O)OC)C1c1cccc(OC)c1` gave GPR151 activ 5.5*, TEAD-YAP inh 4.2, MITF primary -13.8, FBW7 activator 0.2, GPR151 conf act 0.8 and GPR119 counter 13.1.
`CCN(CC)C(=O)C1CCCN(c2nc(Nc3ccccc3)nc(N(CC)CC)n2)C1` (configuration not stated) gave GPR151 activ 5.7*, TEAD-YAP inh 2.3, MITF primary 2.7, FBW7 activator -0.3, GPR151 conf act -1.2 and GPR119 counter -12.3.
Screening O=C(Nc1cc2ccccc2cc1NC(=O)c1ccc(Cl)cc1)c1ccc(Cl)cc1 returned GPR151 activ 5.6*, TEAD-YAP inh -4.0, MITF primary 2.0, FBW7 activator -0.1, GPR151 conf act 1.4 and GPR119 counter 19.2.
CCC(CO)NCc1ccc(OCC(=O)NC(C)c2ccccc2)c(OC)c1 (configuration not stated) was read as GPR151 activ 6.0*, TEAD-YAP inh 3.6, MITF primary -0.1, FBW7 activator -0.3, GPR151 conf act 1.3 and GPR119 counter 0.8.
Screening COc1ccc(C=O)cc1OC(=O)c1cccc2ccccc12 returned GPR151 activ 10.2*, TEAD-YAP inh -0.7, MITF primary 10.9, FBW7 activator 0.0, GPR151 conf act -1.2 and GPR119 counter -14.9.
Screening Clc1nn2cnnc2c2ccccc12 returned GPR151 activ 6.9*, TEAD-YAP inh -1.5, MITF primary 0.5, FBW7 activator 0.0, GPR151 conf act 0.1 and GPR119 counter -6.5.
`Cc1cccn2c(=O)c(/C=C(\C#N)C(=O)N3CCCCC3)c(Oc3ccc(F)cc3)nc12` gave GPR151 activ 5.7*, TEAD-YAP inh 10.7, MITF primary -15.7, FBW7 activator 0.1, GPR151 conf act -0.5 and GPR119 counter -11.5.
Screening Cn1c(SCC(=O)Nc2sc3c(c2C#N)CCCCC3)nnc1-c1ccncc1 returned GPR151 activ 0.6, TEAD-YAP inh 0.8, MITF primary -1.1 and FBW7 activator 0.1.
`CC(=O)N1CCC(N(C(=O)C2CCN(c3ccc(C(F)(F)F)cn3)CC2)C2CC2)CC1` gave GPR151 activ 5.5*, TEAD-YAP inh -2.7, MITF primary 16.4, FBW7 activator -0.2, GPR151 conf act -0.6 and GPR119 counter -3.3.
